# Screening results as filed in PubChem BioAssay.
# NS1 function inh: influenza NS1 inhibition | Potency, µM (doses to about 46.1 µM) | hit rate 0.4% among 270,000; calls by dose curve; further: actives are rising curves; nearly all actives have a fitted effect of over 50% in size
#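 Read-out: OD600 growth recovery of NS1-expressing budding yeast. Cells grown overnight at 30C in -URA glucose medium, washed, resuspended and diluted 1:100 in 2% galactose assay medium, pH 6.0. Same strain lacking NS1 served as positive control.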
# Pf growth 48h: inhibits P. falciparum growth in the first generation, 48 h; hit rate 5.9% among 310,000; P. falciparum luciferase growth in erythrocytes, 48 h; Potency, µM (highest dose often 28.7 µM), usual class: inhibitors
#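 A one-generation exposure of luciferase-tagged malaria parasites in RPMI 1640/Albumax erythrocyte culture, 37 C and 5% CO2. Inhibition is inferred from decreased luminescence after adding detection reagent.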
# Shiga inhibitor: inhibitors of Shiga toxin in Vero cells; hit rate 9.2% among 290,000; AID 2315; Vero cells, Shiga toxin protein synthesis inhibition reporter; inhibition, % at 38.7 µM; in the data active means inhibition mostly above about 28%, no sharp cut-off; inactive means mostly below about 43%
# Pf growth 96h: P. falciparum growth inhibition at 96 hour, primary screen for plastid delayed-death inhibitors | P. falciparum luciferase reporter growth, 96 h | hit rate 6.9% among 320,000 | Potency, µM (highest dose often 28.7 µM), usual class: inhibitors | AID 504834
#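 Two parasite generations (96 h, 37 C, 5% CO2) of compound exposure in infected erythrocytes (0.05% parasitemia, 2% hematocrit). Luciferase-reporter P. falciparum; decreased luminescence indicates inhibited growth, aimed at apicoplast-acting delayed death.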
# Sm TGR block: S. mansoni TGR enzyme inhibition; Potency, µM (doses to about 114 µM), actives largely listed as inhibitors; Q962Y6; purified TGR, DTNB reduction, TNB absorbance 405 nm; hit rate 3% among 360,000; further: nearly all actives have a fitted effect of over 60% in size
#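 TGR 20 nM + NADPH 100 uM (dispensed conc.), cpd preinc 15 min RT; start with NADPH (500 uM addition) then DTNB (15 mM addition). Kinetic TNB absorbance, 405 nm filter. Four-parameter Hill fit across titration.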
# CHX counter: counter-screen hit for Shiga toxin inhibitors, cycloheximide; cell reporter, cycloheximide protein synthesis inhibition counterscreen; max response, %; hit rate 12% among 300,000; AID 2314; in the data active means max response mostly above about 13%, no sharp cut-off; inactive means mostly below about 14%; further: read at 38.3 µM for the half of the compounds with a filed dose
# A number is an active result; i = inactive; ? = inconclusive; nt = no result given; ! = not confirmed by another sample; [ ] = dose if it differs, or a comment. Hits are enriched below; roughly 21% of the tested compounds scored in any of these assays. Unless noted, the call rests on the fitted dose curve; in most records, active means well fitted curve in the direction sought with a large enough effect; inconclusive means small, poorly fitted or top-dose-only effect, or another doubt; inactive means no such curve, though single readings can be large; an effect the other way counts as inactive or inconclusive.
SMILES,NS1 function inh,Pf growth 48h,Shiga inhibitor,Pf growth 96h,Sm TGR block,CHX counter
CC(C)Sc1oc(-c2ccco2)nc1S(=O)(=O)c1ccc(F)cc1,i,?,i,14.7µM,17.8µM,i
CC(Sc1nc2cc([N+](=O)[O-])ccc2n1-c1cccc(C(F)(F)F)c1)C(=O)NC(N)=O (stereo unspecified),i,0.586µM,i,0.657µM,i,i
Cc1ccc(-n2ncc(C(=O)NCCN3CCCC3)c2C2CCN(C(=O)OC(C)(C)C)CC2)cc1C,nt,nt,nt,nt,i,nt
c1ccc(C[n+]2ccccc2)cc1,nt,?,nt,?,i,nt
N/C(=N\OC(=O)c1cccc2ccccc12)c1ccc(Br)cc1,i,?,i,?,i,i
CN1CCN(C(CNC(=O)C(=O)Nc2ccc3c(c2)OCO3)c2ccc(F)cc2)CC1 (stereo unspecified),nt,i,nt,?,i,nt
Cc1ccc(C(=O)Nc2cc(=O)n(C)c(=O)n2C)o1,i,i,i,i,i,i
O=C(O)c1ccccc1Nc1cccc(C(F)(F)F)c1,i,i,i,2.4µM!,i,i
CC(=O)Nc1ncc(Cc2cccc(Cl)c2)s1,i,i,i,i,i,i
Cc1nnc(N2CCC(C(=O)NCc3ccc(N(C)C)cc3)CC2)c2nn(-c3ccccc3)c(C)c12,nt,nt,nt,nt,i,nt
Cc1ccc(C(=O)OCc2cc3ccccc3[nH]c2=O)cc1,?,?,i,?,i,i
O=C(NCC(c1cccnc1)N1CCN(c2ccc(F)cc2)CC1)Oc1ccccc1 (stereo unspecified),i,8.3µM,i,?,i,i
Cc1ccc(CNC(=O)CSc2nc3ccccc3[nH]2)cc1,i,i,i,i,i,14.6
CC(NCC(=O)Nc1cc(S(=O)(=O)N2CCOCC2)ccc1Cl)c1ccc(Cl)cc1Cl (stereo unspecified),nt,?,nt,?,i,nt
NC(=O)CSc1oc(-c2ccco2)nc1S(=O)(=O)c1ccc(Br)cc1,i,i,i,i,17.8µM,i
Cc1cccc(NC(=O)c2nc[nH]c2C(=O)Nc2cccc(C)c2)c1,nt,i,i,i,i,i
Cc1nn2cnc3sc4c(c3c2nc1=O)CCCC4,i,i,i,?,i,i
O=C(c1cnn2c(C(F)(F)F)cc(-c3cccs3)nc12)N1CCN(Cc2ccccc2)CC1,i,2.33µM,i,?,i,i
CC(=O)c1cnc(N2CCCCC2)nc1C,i,i,i,nt,i,i
Cc1ccc(CNC(=O)C2CCCCN2S(=O)(=O)c2ccc(F)cc2)cc1 (stereo unspecified),nt,nt,nt,nt,i,nt
Cc1ccc(SCC(=O)Nc2ccc(-c3nnc(-c4ccco4)o3)cc2)cc1,i,?,43,i,i,16
Cn1c(NC(=O)/C=C/c2ccco2)cc(=O)n(C)c1=O,i,i,i,i,28µM,i
CCN(C(=O)COC(=O)c1ccc(Cl)c(N)c1)C1CCS(=O)(=O)C1 (stereo unspecified),nt,i,i,i,i,i
COc1ccc(S(=O)(=O)CC(=O)c2cc(C)c(O)c(C)c2)cc1,i,i,i,i,28.2µM,i
N=c1n(CC(=O)c2cccs2)c2ccccc2n1Cc1ccccc1,i,?,i,4.7µM,i,i
SMILES,NS1 function inh,Pf growth 48h,Shiga inhibitor,Pf growth 96h,Sm TGR block,CHX counter
O=C(c1ccccc1)c1ccc(Cn2cc(-c3ccccc3)nn2)cc1,i,i,57,i,i,24
C=CCOc1cccc(/C=C/c2nc3ccccc3c(=O)[nH]2)c1,i,nt,71,i,i,41
O=C(Nc1ncc(Cc2cccc(Cl)c2)s1)C1CCCO1 (stereo unspecified),i,i,116,i,i,69
COc1cc(/C=C/C(=O)N2CCC=CC2=O)cc(OC)c1OC,nt,9.3µM,nt,?,i,nt
O=C(COC(=O)c1nc(Cl)ccc1Cl)NC1CCCCC1,nt,i,nt,i,i,nt
O=C(N/N=C/c1ccccc1C(=O)O)c1ccc(COc2cccc3cccnc23)cc1,nt,i,i,i,i,i
Clc1ccc2c(c1)NC(c1ccncc1)=NC(c1cccs1)=N2,nt,nt,nt,nt,i,nt
COc1ccc(OC)c(C(=O)C2COC(=O)C2)c1 (stereo unspecified),i,10.4µM,i,i,i,i
Cc1cccc(-n2c(SCC(=O)NCc3ccc4c(c3)OCO4)nc3ccccc3c2=O)c1,i,?,i,?,i,i
Cc1cc(C(=O)CS(=O)(=O)c2ccc(Cl)cc2)cc(C)c1O,i,i,i,i,4.47µM,i
COC(=O)C1=C(c2ccc(-c3ccccc3)c(F)c2)C[C@@H]2CC[C@H]1N2C(=O)NCCc1ccccc1,nt,6.6µM,nt,?,i,nt
O=C(O)Cn1c(=O)n(Cc2ccccc2)c2ccccc21,i,i,i,?,i,i
CC(Sc1nnc(-c2ccco2)n1N)C(=O)NCc1ccc2c(c1)OCO2 (stereo unspecified),nt,i,nt,i,i,nt
COC(=O)C1=C(c2ccc(-c3ccccc3)c(F)c2)C[C@@H]2CC[C@H]1N2C(=O)NCc1cccc2ccccc12,nt,1.2µM,nt,1µM,i,nt
c1ccc2cc(-c3csnn3)ccc2c1,i,i,108,i,i,32
O=c1ccc2ccccc2[nH]1,nt,nt,i,nt,nt,i
COc1ccc(-c2cc(=O)c3ccccc3[nH]2)cc1,i,?,i,?,i,i
CCCSc1oc(-c2ccco2)nc1S(=O)(=O)c1ccccc1,i,i,i,nt,56.2µM,i
CCOC(=O)c1cccc(NC(=O)C(C)n2nc(C)c3c(C)n(-c4ccccc4)nc3c2=O)c1 (stereo unspecified),nt,nt,nt,nt,i,nt
CSCCC(NS(=O)(=O)c1ccc(C)cc1)C(=O)N1CCN(C(c2ccccc2)c2ccccc2)CC1 (stereo unspecified),nt,3.7µM,nt,6.6µM,i,nt
O=c1c2ccccc2nc(COc2ccccc2)n1/N=C/c1cn[nH]c1-c1ccccc1,i,?,44,10µM,i,i
CCOc1ccc(NC(=O)N(Cc2cn(CC)c3ccccc23)C2CCCCCC2)cc1,nt,nt,72,nt,i,33
O=C(Oc1ccc2c3c(c(=O)oc2c1)CCC3)c1ccccc1[N+](=O)[O-],i,i,i,i,i,i
C[C@H]1C[C@@H]2[C@@H]([C@@H](O)C[C@@]3(C)[C@H]2CC[C@]3(O)C(=O)CO)[C@@]2(C)C=CC(=O)C=C12,nt,i,nt,?,nt,nt
C=CCn1c(SCC(=O)c2ccc(F)cc2)nnc1-c1ccc2c(c1)OCO2,nt,i,i,?,i,i
SMILES,NS1 function inh,Pf growth 48h,Shiga inhibitor,Pf growth 96h,Sm TGR block,CHX counter
COc1cccc(/C=C2\SC(=S)N(NS(=O)(=O)c3ccccc3)C2=O)c1OC,i,i,i,i,i,i
O=C(NCc1ccccc1F)C1CCN(c2nn3cc(-c4ccc(F)cc4)nc3s2)CC1,nt,nt,nt,nt,i,nt
CCCCn1c(N)c(C(=O)OCCOC)c2nc3ccccc3nc21,i,?,i,?,i,i
Cc1n[nH]c(C)c1CCOc1ccc(C(C)C)cc1,i,i,49.3,i,i,i
CCCC/C=C/[C@H](c1ccccc1)[C@H](CO)Cc1ccc2ccccc2c1,nt,nt,i,nt,nt,i
O=C(O)c1ccccc1Nc1ccc(OC(F)F)cc1,nt,i,43,i,i,35
